Results as given in PubChem BioAssay (NCATS).
Inconclusive results are not listed. Active and inactive are the calls of the source. The call rests on the fitted dose curve; in most records, active means well fitted curve in the direction sought with a large enough effect; inconclusive means small, poorly fitted or top-dose-only effect, or another doubt; inactive means no such curve, though single readings can be large; an effect the other way counts as inactive or inconclusive.

What was measured:
[1] = target: Lysine-specific demethylase 5B (Homo sapiens) (UniProt Q9UGL1); assay: Optimization screen for KDM5B Histone Demethylases FDH coupled qHTS against the LOPAC library (AID 1347166); further: 0% is about no effect
How it was run: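 KDM5BDeltaAP (200nM final) in 50mM HEPES pH 7.5, 0.01% Tween-20 was preincubated with compound for 10 min at room temperature. A substrate mix of 12.5uM H3K4Me3, 25uM a-ketoglutarate, ascorbate, Fe2+, NAD+ and formaldehyde dehydrogenase was then added. NADH fluorescence (340/450 nm) was read initially and after 30 min.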

[2] = qHTS for inhibitors of adenylyl cyclases using a fission yeast platform: a pilot screen against the NCATS LOPAC library (AID 1347410);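 further: plate controls were DMSO vehicle for no effect and DPI positive control for full effect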
How it was run: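 S. pombe CHP2027 (AC9-GNAS-PDE4D2) carrying a PKA-repressed fbp1-GFP reporter was exposed to LOPAC compounds (final up to 57 µM) for 18 h at 30C in the dark, in EMM with histidine, lysine and uracil; GFP gain-of-signal read by laser scanning cytometry.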

[3] = target: Protein phosphatase 1D (Homo sapiens) (UniProt O15297); assay: RapidFire Mass Spectrometry qHTS Assay for Modulators of WT P53-Induced Phosphatase 1 (WIP1) (AID 1347424);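 further: amount of dephosphorylated VEPPL-S-QETFS peptide product formed by WIP1; series mostly up to about 63 µM; plate controls were DMSO wells for no effect and GSK830371 inhibitor control at 10 µM for full effect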
How it was run: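 RapidFire mass spectrometry measured dephosphorylated peptide after 5 min room-temperature reaction of 2 uM VEPPL-pS-QETFS with 10 nM WIP1 (50 mM Tris-HCl pH 7.5, 30 mM MgCl2, 0.1 mM EGTA, BSA), following 1 hr compound preincubation; 1 uM isotope-labelled product standard.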

[4] = target: Protein phosphatase 1D (Homo sapiens) (UniProt O15297); assay: Rhodamine-PBP qHTS Assay for Modulators of WT P53-Induced Phosphatase 1 (WIP1) (AID 1347425); further: % of control where 0% means no effect
How it was run: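 Steps: enzyme with Rh-PBP sensor and compounds, room-temperature incubation of 1 hr, baseline read, addition of VEPPL-pS-QETFS (10 uM final), kinetic fluorescence reads at 525/598 nm. Activity equals final minus baseline signal.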

[5] = Validation qHTS assay for inhibitors of Activation Induced Cytidine Deaminase (AID): UDG Counterscreen signal (AID 1347427); further: 0% is about no effect
How it was run: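 Fluorescence at 560 nm excitation, 665 nm emission reports UDG signal after 250 mM NaOH (2x) addition and 30 min. Enzymes (AID 1 uM, UDG 2 U/mL, at 4/3x) preincubated 10 min with compound, then 4 h with 4x 250 nM DJC20/DJC23 substrate at room temperature.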

[6] = target: Single-stranded DNA cytosine deaminase (Homo sapiens) (UniProt Q9GZX7); assay: Validation qHTS assay for inhibitors of Activation Induced Cytidine Deaminase (AID): AID signal (AID 1347429); further: on the % scale 0 is the no-effect control and ±100 the full control effect
How it was run: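 Compounds (up to 114 uM final) are tested against AID plus UDG using DJC20/DJC23 FRET substrate. Reactions incubate 4 hr at room temperature, receive NaOH for 30 min, and are read at Ex 540/Em 590 nm.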

[7] = Primary qHTS for inhibitors of La Crosse Virus (LACV) - induced cell death in SH-SY5Y cells (AID 1508616);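 further: top concentration of the series differs between compounds; 0% = infected DMSO wells and 100% = uninfected DMSO wells; higher means more rescue of cells from virus-induced death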
How it was run: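 Screening measures cell viability in LACV-infected SH-SY5Y cultures. Compound was added before virus (0.01 MOI), and ATP was detected by luminescence 6 days later.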

[8] = target: Calcium and integrin-binding protein 1 (Homo sapiens) (UniProt Q99828); assay: Validation qHTS for Identification of Calcium Integrin Binding protein 1 (CIB1) Competitor (AID 1508618); further: on the % scale 0 is the no-effect control and ±100 the full control effect
How it was run: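 In this qHTS validation, the LOPAC set (up to 114 uM) was tested for blocking CIB1 binding to a fluorescein-tagged alphaIIb peptide, with FP detection at 480/540 nm.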

[9] = target: Calcium and integrin-binding protein 1 (Homo sapiens) (UniProt Q99828); assay: Primary qHTS for Identification of Calcium Integrin Binding Protein 1 (CIB1) Competitor (AID 1508620);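 further: GST tagged CIB1 binding a fluorescein labelled alphaIIb integrin peptide tracer; top concentration of the series differs between compounds; on the % scale 0 is the no-effect control and ±100 the full control effect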
How it was run: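 CIB1-GST (1 uM final) and compound incubated 15 min at room temperature before adding FITC-alphaIIb peptide tracer (100 nM final). Competition for binding read by fluorescence polarization (ex 480, em 540) after another 15 min at room temperature.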

[10] = Confirmatory screen NINDS Rhodamine qHTS for Zika virus inhibitors (AID 1347161); details: purified enzyme assay, Rhodamine110 substrate fluorescence, 15 min; further: potency means the concentration at half of the fitted maximal effect; nearly all actives have a fitted effect of over 60% in size
How it was run: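 Rhodamine110-peptide cleavage (1.5 µM substrate) by 25 nM linked NS2B-NS3 enzyme at pH 8.0 (Tris, Tween 20), after 15 min RT preincubation with compounds; 15-min fluorescence change normalized to controls and Hill-fitted.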

[11] = qHTS to identify inhibitors of the type 1 interferon - major histocompatibility complex class I in skeletal muscle: primary screen against the NCATS Pharmaceutical Collection (AID 1347407);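 further: luminescence of HiBiT knocked into endogenous HLA-B as interferon-induced MHC class I level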; further: potency means the concentration at half of the fitted maximal effect
How it was run: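 Immortalized human myoblasts (C25cl48) with HiBiT knocked into endogenous HLA-B*08:01 were stimulated with 4 ng/ml IFN-beta and treated with compounds (8-point, 1:5, top 46 uM final) for 24 h at 37 C; HiBiT lytic luminescence read.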

[12] = Counterscreen qHTS for small molecule stabilizers of the endoplasmic reticulum resident proteome: GLuc-NoTag assay (AID 1508627); further: potency means the concentration at half of the fitted maximal effect;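 on activity change, negative = inhibition: SH-SY5Y cells given compound then 100 nM thapsigargin to empty ER calcium; series mostly up to about 76 µM; 0% = thapsigargin alone and -100% = DMSO vehicle control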
How it was run: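 Counterscreen line: SH-SY5Y-GLuc-NoTag cells, treated with compound 19 hr before a 4 hr, 100 nM thapsigargin calcium depletion. Secreted Gaussia luciferase in the medium was measured by luminescence after coelenterazine was added (0.07x final), with cells unlysed.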

[13] = qHTS to identify inhibitors of the type 1 interferon - major histocompatibility complex class I in skeletal muscle: primary screen against the NCATS LOPAC collection (AID 1347405);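 further: lytic HiBiT luminescence reporting HLA-B protein level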; further: potency means the concentration at half of the fitted maximal effect
How it was run: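 IFN-beta-stimulated (4 ng/ml) HLA-B HiBiT knock-in myoblasts, compound-treated 24 hrs up to 46 uM final; signal via LgBiT complementation and furimazine luminescence.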

[14] = qHTS to identify inhibitors of the type 1 interferon - major histocompatibility complex class I in skeletal muscle: primary screen against the NCATS Mechanism Interrogation Plate v5.0 (MIPE) Libary (AID 1347411); further: nearly all actives have a fitted effect of over 65% in size; further: potency means the concentration at half of the fitted maximal effect;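 on activity change, negative = inhibition: plate controls were vehicle for no effect and reference inhibitor for full effect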
How it was run: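 IFN-beta-driven (4 ng/ml) HLA-B-HiBit expression in CRISPR-tagged C25cl48 myoblasts; compounds 11-pt, 1:3, max 46 uM, 24 hr exposure; lytic NanoLuc complementation luminescence.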

[15] = test system: Zika virus NS2B-NS3 protease (linked); assay: 384 well plate NINDS AMC confirmatory qHTS for Zika virus inhibitors (AID 1347163);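 further: fluorescence of AMC released from Ac-VKTGKR-AMC peptide cleaved by the protease; top concentration of the series differs between compounds; 0% = no-inhibitor control and -100% = no-enzyme control; nearly all actives have a fitted effect of over 50% in size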
How it was run: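 Enzyme (5, 30 or 60 nM final) first met test compounds for ~15 min. The AMC-tagged peptide Ac-VKTGKR-AMC followed at 30 microM. Fluorescence was then recorded at 25 min and scaled against no-enzyme and no-inhibitor wells.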

[16] = test system: Zika virus NS2B-NS3 protease (linked construct); assay: 384 well plate NINDS Rhodamine confirmatory qHTS for Zika virus inhibitors (AID 1347164); details: rhodamine-110 peptide substrate fluorescence;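 further: fluorescence from protease cleavage of Ac-LKRR-rhodamine 110 substrate; potency means the concentration at half of the fitted maximal effect; nearly all actives have a fitted effect of over 65% in size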
How it was run: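 Linked protease at a final 5 nM, 30 nM or 60 nM was preincubated ~15 min with compounds, then given 10 microM Ac-LKRR-Rhodamine 110. Fluorescence (ex 485/em 538 nm) after 25 min in the dark at room temperature.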

[17] = Vero cells viability qHTS for Zika virus inhibitors (AID 1347167); further: on the % scale 0 is the no-effect control and ±100 the full control effect
How it was run: (§1)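 Luminescent ATP readout (CellTiter Glo) after 30 min at 37 degrees C gives viability; cells in DMEM + 4% FBS were treated 24 to 48 hours with compound, following overnight attachment.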

[18] = HepG2 cells viability qHTS for Zika virus inhibitors (AID 1347168); further: on the % scale 0 is the no-effect control and ±100 the full control effect
How it was run: as §1

[19] = Tertiary RLuc qRT-PCR qHTS assay for Zika virus inhibitors (AID 1347169); further: top concentration of the series differs between compounds; on the % scale 0 is the no-effect control and ±100 the full control effect; nearly all actives have a fitted effect of over 55% in size
How it was run: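 Vero cells (1,000 per well) plated overnight at 37 degrees C, treated with compound in DMSO, then infected with recombinant ZIKV-RLuc (Cambodian) at MOI 1-2 for 48-72 hrs. Live-cell Renilla luciferase substrate added; luminescence read after 1-1.5 hrs.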

Sequence of Lysine-specific demethylase 5B (Homo sapiens) (Q9UGL1 whole entry, looked up): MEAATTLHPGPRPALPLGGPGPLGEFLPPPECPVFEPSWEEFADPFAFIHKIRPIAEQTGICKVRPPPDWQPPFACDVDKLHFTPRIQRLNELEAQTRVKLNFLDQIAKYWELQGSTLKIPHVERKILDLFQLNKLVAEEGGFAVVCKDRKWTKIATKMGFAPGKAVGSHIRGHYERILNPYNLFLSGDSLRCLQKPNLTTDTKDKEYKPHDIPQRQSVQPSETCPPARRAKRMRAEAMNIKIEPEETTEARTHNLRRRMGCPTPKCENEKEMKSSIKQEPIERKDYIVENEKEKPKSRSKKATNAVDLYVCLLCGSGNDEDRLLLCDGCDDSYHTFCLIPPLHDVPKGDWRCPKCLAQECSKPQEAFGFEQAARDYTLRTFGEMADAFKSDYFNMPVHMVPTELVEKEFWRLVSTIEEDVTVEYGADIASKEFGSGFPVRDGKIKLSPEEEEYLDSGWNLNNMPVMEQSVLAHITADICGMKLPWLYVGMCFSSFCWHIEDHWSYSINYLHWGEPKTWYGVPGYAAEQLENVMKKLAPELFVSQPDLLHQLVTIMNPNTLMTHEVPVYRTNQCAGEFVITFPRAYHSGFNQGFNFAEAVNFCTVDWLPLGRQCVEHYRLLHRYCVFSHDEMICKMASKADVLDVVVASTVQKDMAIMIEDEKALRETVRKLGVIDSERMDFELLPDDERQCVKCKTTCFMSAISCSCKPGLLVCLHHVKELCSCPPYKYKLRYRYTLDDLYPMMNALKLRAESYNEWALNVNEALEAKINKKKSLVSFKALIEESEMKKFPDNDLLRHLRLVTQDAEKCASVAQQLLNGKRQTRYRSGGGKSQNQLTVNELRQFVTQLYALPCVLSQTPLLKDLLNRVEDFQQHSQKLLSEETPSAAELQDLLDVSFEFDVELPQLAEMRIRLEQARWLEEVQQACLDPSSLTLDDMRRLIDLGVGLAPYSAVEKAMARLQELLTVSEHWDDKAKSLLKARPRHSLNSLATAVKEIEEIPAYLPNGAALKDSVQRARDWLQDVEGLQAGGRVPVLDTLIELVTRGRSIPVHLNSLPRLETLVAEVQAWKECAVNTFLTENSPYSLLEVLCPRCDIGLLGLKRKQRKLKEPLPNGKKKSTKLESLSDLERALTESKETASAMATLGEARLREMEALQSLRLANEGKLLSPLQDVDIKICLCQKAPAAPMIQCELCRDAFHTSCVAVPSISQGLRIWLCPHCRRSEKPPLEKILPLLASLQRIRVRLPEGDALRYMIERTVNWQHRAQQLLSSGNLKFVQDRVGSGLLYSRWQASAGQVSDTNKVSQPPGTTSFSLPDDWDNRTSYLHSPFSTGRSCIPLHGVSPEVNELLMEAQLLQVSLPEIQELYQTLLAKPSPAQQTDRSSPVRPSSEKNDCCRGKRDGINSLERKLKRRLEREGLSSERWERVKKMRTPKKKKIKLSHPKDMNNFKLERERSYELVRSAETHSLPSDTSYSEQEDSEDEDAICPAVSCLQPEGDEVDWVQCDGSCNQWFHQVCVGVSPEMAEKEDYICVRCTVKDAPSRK
Sequence of Protein phosphatase 1D (Homo sapiens) (O15297 whole entry, looked up): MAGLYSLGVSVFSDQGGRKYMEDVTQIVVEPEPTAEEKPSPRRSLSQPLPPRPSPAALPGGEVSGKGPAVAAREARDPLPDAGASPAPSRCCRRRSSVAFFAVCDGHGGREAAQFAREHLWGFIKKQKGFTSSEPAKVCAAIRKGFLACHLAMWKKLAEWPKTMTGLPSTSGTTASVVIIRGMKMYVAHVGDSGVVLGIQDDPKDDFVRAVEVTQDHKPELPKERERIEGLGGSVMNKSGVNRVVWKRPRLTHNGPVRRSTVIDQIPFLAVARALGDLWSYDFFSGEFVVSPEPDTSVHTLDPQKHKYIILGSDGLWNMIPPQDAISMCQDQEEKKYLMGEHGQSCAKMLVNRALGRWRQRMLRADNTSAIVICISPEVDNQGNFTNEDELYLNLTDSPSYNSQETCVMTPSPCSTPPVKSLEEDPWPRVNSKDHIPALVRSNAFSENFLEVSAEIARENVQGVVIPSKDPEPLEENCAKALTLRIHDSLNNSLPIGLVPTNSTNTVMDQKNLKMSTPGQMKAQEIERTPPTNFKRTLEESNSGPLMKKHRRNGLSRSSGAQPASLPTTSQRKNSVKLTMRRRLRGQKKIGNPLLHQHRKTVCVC
Sequence of Single-stranded DNA cytosine deaminase (Homo sapiens) (Q9GZX7 whole entry, looked up): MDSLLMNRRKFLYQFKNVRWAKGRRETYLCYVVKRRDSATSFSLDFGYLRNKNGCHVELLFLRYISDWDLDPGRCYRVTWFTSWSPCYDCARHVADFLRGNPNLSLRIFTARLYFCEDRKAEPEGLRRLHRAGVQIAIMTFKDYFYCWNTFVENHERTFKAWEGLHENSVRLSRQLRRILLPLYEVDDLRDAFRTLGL
Sequence of Calcium and integrin-binding protein 1 (Homo sapiens) (Q99828 whole entry, looked up): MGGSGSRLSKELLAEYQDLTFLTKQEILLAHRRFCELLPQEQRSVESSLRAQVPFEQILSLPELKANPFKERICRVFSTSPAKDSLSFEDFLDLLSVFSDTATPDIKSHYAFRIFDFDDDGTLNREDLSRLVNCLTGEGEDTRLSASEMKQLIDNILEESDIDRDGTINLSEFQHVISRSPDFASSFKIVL

C[C@](N)(Cc1ccc(O)cc1)C(=O)O
inactive: outcome [1] | outcome [2] | activity change, negative = inhibition [3] 3.41% [at 6.17 µM] | activity change, negative = inhibition [4] -0.695% [at 4.81 µM] | Potency [5] | Potency [6] | outcome [7] | outcome [8] | activity change, negative = inhibition [9] 5.16% [at 12.4 µM]

COc1ccc2c(c1)C(=O)N(CCc1ccc(S(=O)(=O)NC(=O)NC3CCCCC3)cc1)C(=O)C2(C)C
active: Potency [10] 31.2 µM
inactive: outcome [7] | outcome [9]

CCN(CC)CCOC(=O)C1(C2CCCCC2)CCCCC1
inactive: outcome [1] | Potency [11] | outcome [2] | outcome [3] | outcome [4] | Potency [5] | Potency [6] | outcome [7] | outcome [8] | outcome [9] | Potency [12]

CC[C@H]1CN2CCc3cc(OC)c(OC)cc3[C@@H]2C[C@@H]1C[C@H]1NCCc2cc(OC)c(OC)cc21
inactive: outcome [1] | outcome [2] | outcome [3] | Potency [5] | Potency [6] | outcome [8] | outcome [9]
active: Potency [13] 0.282 µM | Potency [11] 0.264 µM | Potency [14] 0.658 µM

CNCCC(Oc1ccc(C(F)(F)F)cc1)c1ccccc1 (stereo not drawn)
inactive: outcome [1] | Potency [11] | outcome [2] | outcome [3] | outcome [4]
active: Potency [12] 44.7 µM

CCCn1cnc2c1c(=O)n(CCCCC(C)=O)c(=O)n2C
inactive: outcome [1] | Potency [13] | Potency [11] | outcome [2] | outcome [3] | outcome [4] | Potency [5] | Potency [6] | outcome [7] | outcome [8] | outcome [9]

CN(C)CCOC(C)(c1ccccc1)c1ccccn1 (stereo not drawn)
inactive: outcome [1] | outcome [2] | outcome [3] | outcome [4] | Potency [5] | Potency [6] | outcome [7] | outcome [8] | outcome [9]

Nc1ncnc2c1ncn2[C@@H]1O[C@H](CO)[C@@H](O)[C@H]1O
inactive: outcome [1] | Potency [11] | outcome [2] | Potency [14] | outcome [3] | Potency [5] | Potency [6] | outcome [7] | outcome [8] | outcome [9]

CC(C)(O)c1ccccc1CC[C@@H](SCC1(CC(=O)O)CC1)c1cccc(/C=C/c2ccc3ccc(Cl)cc3n2)c1
active: Potency [16] 112 µM
inactive: Potency [15] | Potency [17] | outcome [18] | Potency [19] | Potency [11] | outcome [7]

CN(C)CCC=C1c2ccccc2CCc2ccccc21
inactive: outcome [1] | Potency [11] | outcome [2] | outcome [3] | outcome [4] | Potency [5] | Potency [6] | outcome [7] | outcome [8] | outcome [9]

CN(C)CC[C@@H](c1ccc(Cl)cc1)c1ccccn1
inactive: outcome [1] | Potency [11] | outcome [2] | outcome [3] | Potency [5] | Potency [6] | outcome [7]
